Laboratory results taken from the supplement of paper PMC6555819.

Each sequence was assayed on FXR:RXRa (NR concentration 270 nM, RXRa partner concentration 90 nM) (assay: PBM binding z-score (relative to random genomic background probes); higher = stronger binding; sequences stand for … in GC…GCGATTGACAGCGTAGAATGAAGG).
In short: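 Custom Agilent 4×180K protein-binding microarrays carried double-stranded probes, each with a 34-nt variable region. These regions held direct-repeat seeds, single-nucleotide variants, half-site ablations and random human genomic background sequences. Ligand-free nuclear receptor dimers were incubated on the arrays for 1 h, antibodies against each partner (one per run) detected binding, and scanned fluorescence was regression-normalized. Binding z-scores take the random background probes as reference.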
For CCGACTGGGCCAAGGTCATTGATCAGTCAAAGCA, the PBM binding z-score was 2.94.
CAAACTAGGTCACGCAAGGTCAAAGTCGAATGAC showed a PBM binding z-score of 7.41.
With GCTGCTACGTCAGGTTGGTCAGCTAACGGGTACG the PBM binding z-score was -0.416.
TCTCGGAGGACAAGAAAGGTCAGAGCTCGACATC was tested, and the PBM binding z-score was 2.65.
Work on ACAATGAGGTTATACGTAGATCAGGGAAGAAAGT yielded a PBM binding z-score of 2.38.
For GCGACTGGGGCAAAGCAGGTGACCATAAGGTTGG, the PBM binding z-score was -0.334.
Work on ACCGAAAGGTCGAGGTGAGTATAGAGAAAGGGAA yielded a PBM binding z-score of 4.42.
In the case of ATACCAAGGCGATCGTGAGGTCGTTGATACTAAC, the PBM binding z-score is reported as 0.659.
In the case of TCAGACAGGTGAAGGTAACTCACGTACGCAGTCG, the PBM binding z-score is reported as 0.8.
Work on TCATATAAGTAAAGGTGAAAGTCGAACGATATGA yielded a PBM binding z-score of 1.
CGAACTAGGTTATCCAGGACAGTGAATACATTGA showed a PBM binding z-score of 0.556.
For GGAACGAGGGCAAGTTGATAGCCGAGTTTGATGG, the PBM binding z-score was 0.943.
Sequence CGAATTAGGTCATCCAGGACAGTGAATACATTGA has a PBM binding z-score of 4.75.
Work on TGAATGAGGTTATAAGATCAGGGGACGTTGCAAA yielded a PBM binding z-score of 1.42.
With ATATGTAGGTTAGCGGGTCATTCAGTTTGCGCAT the PBM binding z-score was 2.01.
Sequence GCTTACGGGTCAAAGGTTATAGCGTGAATAGAAT has a PBM binding z-score of 7.45.
CAGCCTAGGTCAGGTCCAGTATAGGAGGAACGTT was tested, and the PBM binding z-score was 1.07.
ACTATAAGTTGACTTAGGGCAACCGATACGACGC showed a PBM binding z-score of 0.483.
ATCTTTAGGTAAAGATAGTTCAGTGAATGCAAAT showed a PBM binding z-score of 0.178.
In the case of TCTGATAGGTCAACGATGGTCAGCTAATCTGCTA, the PBM binding z-score is reported as 5.29.
TAGCCTAGGTCATGCGGGCCAGTTTAGTGTCGGC was tested, and the PBM binding z-score was 3.92.
Work on GCGACTGGGGCAAAGCAGCTTACCATAAGGTTGG yielded a PBM binding z-score of -0.808.
